This is a sample that favours compounds with a hit; in the whole collection about 0.9% have one here.
ugtP null kill = kills S. aureus RN4220 lacking UgtP. S. aureus RN4220 ugtP deletion, OD600 growth, 16 h. growth inhibition, % (test concentration not listed). 330,000 compounds, 0.54% hits. AID 1259309; in the data active = growth inhibition above about 68%;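 note: plate controls were untreated wells for no effect and antibiotic for full effect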
PfHsp40 rescue = restores yeast growth despite PfHsp40 toxicity; S. cerevisiae expressing PfHsp40, growth rescue, ATP luminescence; growth rescue, % at 12.5 µM; 340,000 compounds, 0.68% hits; AID 504582; in the data active = growth rescue above about 28%, passing the limit was not always enough;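 note: yeast W303a lacking pdr1 and pdr3 grown in galactose medium; growth measured after three days at 30 °C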
BioA inh-1 = BioA (M. tuberculosis) enzyme inhibition; 360,000 compounds, 0.096% hits; purified M. tuberculosis BioA enzyme, plate reader; inhibition, % at 9.99 µM; AID 602481; in the data active = inhibition above about 40%
Sa RN4220 lethal = kills Staphylococcus aureus RN4220 | inhibition, % (test concentration not listed) | 330,000 compounds, 0.33% hits | AID 1259311 | S. aureus RN4220 growth, OD600, 16 h; in the data active = inhibition above about 85%;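 note: plate controls were untreated cells for no effect and reference antibiotic for full effect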
Mtb betalactam = beta-lactam sensitization of Mtb H37Rv; AID 434955; inhibition, % at 25 µM; 330,000 compounds, 0.27% hits; M. tuberculosis H37Rv growth with meropenem, percent inhibition;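 note: growth measured after seven days incubation then overnight dye step; 0% = bacteria only wells and 100% = bacteria with antibiotic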
BioA inh-2 = blocks M. tuberculosis BioA aminotransferase | shares compounds with BioA inh-1 | purified BioA enzyme, plate reader, dose response | max activity, % | 310 tested, under 10 active | AID 651679;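 note: top concentration of the dilution series was 10 µM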
Target sequence (P9WQ81 whole entry, looked up): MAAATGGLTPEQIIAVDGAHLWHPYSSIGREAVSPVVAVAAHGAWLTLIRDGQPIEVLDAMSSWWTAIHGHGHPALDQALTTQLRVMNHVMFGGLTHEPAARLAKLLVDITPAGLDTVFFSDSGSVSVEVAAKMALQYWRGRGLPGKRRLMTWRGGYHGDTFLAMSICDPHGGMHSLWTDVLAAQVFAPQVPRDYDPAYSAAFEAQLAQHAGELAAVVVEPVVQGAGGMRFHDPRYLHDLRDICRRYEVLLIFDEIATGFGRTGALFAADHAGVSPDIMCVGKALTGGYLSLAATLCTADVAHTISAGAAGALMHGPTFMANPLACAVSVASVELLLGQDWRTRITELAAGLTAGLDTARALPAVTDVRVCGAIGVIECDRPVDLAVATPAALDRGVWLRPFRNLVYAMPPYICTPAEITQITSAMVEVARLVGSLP
HepG2 tox 2 = HepG2 viability loss | max activity, % | 310 tested, under 10 active | AID 651898 | shares compounds with BioA inh-1 | HepG2 cytotoxicity, plate reader
3T3 cytotox 5 = kills NIH3T3 cells. 310 tested, under 10 active. activity change, negative = cytotoxicity, % at 26 µM. shares compounds with BioA inh-1. NIH3T3 cytotoxicity, plate reader
* = called active by the depositor; i = inactive; nt = not tested or not shown; [ ] = remark or other dose. Unless noted, the rule behind the calls is not given here.

SMILES	ugtP null kill	PfHsp40 rescue	BioA inh-1	Sa RN4220 lethal	Mtb betalactam	BioA inh-2	HepG2 tox 2	3T3 cytotox 5
COc1ccc(-c2nc3cnccn3c2Nc2ccc3c(c2)OCO3)cc1	-12.8	2.8	54.0*	-7.4	6.0	-3.1	3.7	-11.8
CN1c2ccc(-c3cccc(F)c3)cc2[C@H]2[C@H](CCN2C(=O)c2ccncc2)[C@@H]1CO	nt	nt	69.1*	nt	nt	-9.3	i	-4.3
Cc1cc(NC(=O)CN(C)S(=O)(=O)c2cnc[nH]2)ccc1Br	-1.5	0.0	41.6*	-1.2	2.7	3.0	5.5	-4.1
c1cnc2c(c1)ccc1ncccc12	2.1	0.1	-3.7	1.0	-9.2	nt	nt	nt
COc1ccc(NC(=O)c2cnc(C)cn2)cc1-n1cnnn1	5.2	0.3	51.2*	0.3	-11.8	-7.1	32.0	7.8
CCC(=O)N1CC[C@@H]2[C@@H](CO)N(C)c3ccc(-c4cccc(F)c4)cc3[C@@H]21	nt	nt	67.8*	nt	nt	8.7	i	-7.0
Cc1c(NC(=O)c2cc3ccccc3o2)cccc1-n1cnnn1	nt	nt	46.4*	nt	nt	-5.4	-20.2	3.4
Cc1ccccc1S(=O)(=O)NCC[C@H]1CC[C@@H](NC(=O)Nc2cccc(F)c2)[C@H](CO)O1	nt	nt	46.4*	nt	nt	-4.7	i	-0.3
COc1ccc(Nc2c(-c3ccc(OC)cc3)nc3cnccn23)cc1	2.2	2.2	46.0*	3.9	3.6	-7.1	-6.1	1.3
Cc1cc(NC(=O)CSc2nc3cc(Cl)ccc3o2)no1	0.5	-0.6	-1.1	3.1	97.4	nt	nt	nt
O=C(NCCc1nc2ccccc2[nH]1)c1ccc(Cl)c([N+](=O)[O-])c1	nt	4.9	nt	nt	-4.5	nt	nt	nt
Cc1cc(C(=O)CSc2nncs2)c(C)n1-c1ccc2c(c1)OCO2	-6.0	0.2	49.3*	2.5	-4.8	-9.8	9.5	-5.8
CO[C@H]1CN(C)C(=O)c2ccc(NC(C)=O)cc2OC[C@@H](C)N(C(=O)C2CCCCC2)C[C@H]1C	nt	nt	53.4*	nt	nt	-2.9	i	2.6
COc1ccc2c(c1)c(C(=O)CN1CCC3(CC1)OCCO3)c(C)n2Cc1ccccc1	2.5	-0.1	59.4*	-3.9	-7.1	-6.2	-7.7	-9.9
CCn1c(Nc2ccccc2Cl)nc2ccccc21	29.3	-0.5	nt	4.4	1.5	nt	nt	nt
Cc1cccc(NC(=O)CN(C)S(=O)(=O)c2cnc[nH]2)c1	2.0	-1.7	3.4	2.1	-5.6	nt	nt	nt
CCN(CC)S(=O)(=O)c1ccc(NC(=O)c2ccc(Cl)nc2)cc1	4.3	0.2	52.1*	2.5	49.0	-10.2	-10.7	-9.2
CC1CC2C3CC(F)C4=CC(=O)C=C[C@]4(C)[C@@]3(Cl)C(O)C[C@]2(C)C1C(=O)COC(=O)C(C)(C)C (stereo not given in full)	-6.7	nt	nt	1.4	nt	nt	nt	nt
Cc1ccc(-c2nn(CCC(=O)Nc3cccnc3)c(=O)c3ccccc23)cc1	7.9	nt	88.9*	2.4	-7.0	-10.6	11.9	-5.8
C#CCNC(=O)C(Cc1ccc(C(=O)c2ccccc2)cc1)NC(=O)OC(C)(C)C (stereo not given)	-1.4	nt	nt	6.9	nt	nt	nt	nt
O=C1/C(=C\c2ccc(O)cc2)SC(=S)N1Cc1ccccc1	nt	3.0	-2.9	nt	8.5	nt	nt	nt
CN1c2ccc(-c3cccc(F)c3)cc2[C@H]2[C@H](CCN2C(=O)C2CC2)[C@H]1CO	nt	nt	41.0*	nt	nt	6.3	i	-0.2[23.5 µM]
COCC(=O)N1CC[C@@H]2[C@@H](CO)N(C)c3ccc(-c4ccc(F)cc4)cc3[C@@H]21	nt	nt	60.6*	nt	nt	-5.7	i	1.3
COc1ccc2c(c1)OC(c1ccc3c(c1)OCO3)C(O)C2=O (stereo not given)	-3.2	nt	nt	6.8	nt	nt	nt	nt
OCC[n+]1ccc(C=Cc2c[nH]c3ccccc23)cc1	-2.7	nt	nt	3.8	nt	nt	nt	nt
Cc1cc(/C=C(/C#N)C(=O)Nc2ccccc2)c(C)n1-c1cccnc1	-10.3	1.7	54.6*	-7.1	-5.4	-6.8	6.3	-0.9
O=C(C1=CC(c2ccc(C(F)(F)F)cc2)CC(OCCCCO)O1)N1CCOCC1 (stereo not given)	4.5	nt	nt	8.4	nt	nt	nt	nt
